Our source for the Potency and outcome values is PubChem BioAssay (NCATS).

Results filed as inconclusive are left out. A call without a number means that no potency is given here. Calls of active or inactive are those of the source. Calls follow the shape of the dose curve; as a rule, active = well fitted curve in the direction sought with a large enough effect; inconclusive = small, poorly fitted or top-dose-only effect, or another doubt; inactive = no such curve, though single readings can be large; an effect the other way counts as inactive or inconclusive.

A short description of experiment [1]: qHTS to identify inhibitors of the type 1 interferon - major histocompatibility complex class I in skeletal muscle: primary screen against the NCATS Pharmaceutical Collection (AID 1347407).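 Also: luminescence of HiBiT knocked into endogenous HLA-B as interferon-induced MHC class I level.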 Also: potency is read from the fitted curve at half-maximal effect. The settings on record: human skeletal muscle cells, IFN-b-induced MHC-I HiBiT luminescence, 24 h; series mostly up to 45.9 µM. Summed up: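 A qHTS format is used: 8-point, 1:5 compound series with 46 uM top final concentration, applied alongside 4 ng/ml IFN-beta to HLA-B*08:01-HiBiT knock-in myoblasts. Luminescence is measured after 24 h treatment.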

Experiment [2] deals with Protein phosphatase 1D (Homo sapiens) (UniProt O15297). Briefly: RapidFire Mass Spectrometry qHTS Assay for Modulators of WT P53-Induced Phosphatase 1 (WIP1) (AID 1347424).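 Also: amount of dephosphorylated VEPPL-S-QETFS peptide product formed by WIP1.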 The settings on record: WIP1 dephosphorylation of phosphopeptide, RapidFire MS; series mostly up to 63 µM. Summed up: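 RapidFire mass spectrometry measured dephosphorylated peptide after 5 min room-temperature reaction of 2 uM VEPPL-pS-QETFS with 10 nM WIP1 (50 mM Tris-HCl pH 7.5, 30 mM MgCl2, 0.1 mM EGTA, BSA), following 1 hr compound preincubation; 1 uM isotope-labelled product standard.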

Experiment [3] has the same target. As to the kind of experiment: Rhodamine-PBP qHTS Assay for Modulators of WT P53-Induced Phosphatase 1 (WIP1) (AID 1347425). The settings on record: recombinant WIP1, Rhodamine-PBP phosphate fluorescence, real-time; series mostly up to 57.5 µM. Summed up: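 The read-out is the change in Rhodamine-PBP fluorescence (f1 - f0, ex 525/em 598 nm) as Pi is released, read each minute for 11 min. Final reaction: 5 nM WIP1, 10 uM phosphopeptide VEPPL-pS-QETFS, 10 uM Rh-PBP, 50 mM Tris-HCl pH 7.5, 30 mM MgCl2. Compound was preincubated with enzyme for 1 hour at room temperature.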

The nature of experiment [4]: qHTS to identify inhibitors of the type 1 interferon - major histocompatibility complex class I in skeletal muscle: primary screen against the NCATS Mechanism Interrogation Plate v5.0 (MIPE) Libary (AID 1347411). Also: nearly all actives have a fitted effect of over 65% in size. The settings on record: iHSKM cells + IFN-b, HiBiT-tagged MHC-I luminescence, 24 h; series mostly up to 45.8 µM. Put shortly:
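Seed engineered human myoblasts (HLA-B HiBit) in medium without dexamethasone containing 4 ng/ml IFN-beta; after 1 hr add compound titrations (top 46 uM final). Incubate 24 hrs at 37 C, lyse 10 min with HiBiT reagent, read luminescence.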

Experiment [5] can be described thus: Validation qHTS assay for inhibitors of Activation Induced Cytidine Deaminase (AID): UDG Counterscreen signal (AID 1347427). The settings on record: biochemical UDG counterscreen, fluorescence signal; series mostly up to 115 µM. Summed up:
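Fluorescence at 560 nm excitation, 665 nm emission reports UDG signal after 250 mM NaOH (2x) addition and 30 min. Enzymes (AID 1 uM, UDG 2 U/mL, at 4/3x) preincubated 10 min with compound, then 4 h with 4x 250 nM DJC20/DJC23 substrate at room temperature.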

Protein phosphatase 1D (Homo sapiens), sequence (O15297 whole entry, looked up): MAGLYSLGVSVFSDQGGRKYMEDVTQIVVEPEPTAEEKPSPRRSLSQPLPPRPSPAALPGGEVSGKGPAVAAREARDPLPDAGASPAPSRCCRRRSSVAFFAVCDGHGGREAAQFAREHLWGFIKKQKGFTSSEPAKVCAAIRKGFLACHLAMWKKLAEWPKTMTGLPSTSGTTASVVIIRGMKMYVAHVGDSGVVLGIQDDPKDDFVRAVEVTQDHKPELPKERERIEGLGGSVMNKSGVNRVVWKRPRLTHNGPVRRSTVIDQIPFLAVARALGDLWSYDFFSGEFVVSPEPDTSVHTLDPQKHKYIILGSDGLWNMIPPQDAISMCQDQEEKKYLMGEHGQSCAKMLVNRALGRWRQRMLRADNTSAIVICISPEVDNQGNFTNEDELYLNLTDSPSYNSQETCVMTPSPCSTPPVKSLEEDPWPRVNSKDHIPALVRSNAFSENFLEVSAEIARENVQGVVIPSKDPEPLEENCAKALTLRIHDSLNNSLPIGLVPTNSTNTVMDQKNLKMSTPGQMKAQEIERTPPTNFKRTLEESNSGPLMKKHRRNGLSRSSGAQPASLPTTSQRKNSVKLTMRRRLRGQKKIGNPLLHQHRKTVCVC

Consider `COC1CC(=C(c2cccs2)c2cccs2)C[N+](C)(C)C1` (configuration not stated), for which the Potency entry in experiment [1] and in experiment [2] was “inactive” each time. For the same compound, the outcome in experiment [3] was inactive.

Take `COC(=O)C(Cl)C(=O)OC`: the Potency entry in experiment [1] and in experiment [2] was “inactive” each time. For the same compound, the result in experiment [3] was inactive.

`COP(=S)(OC)Oc1ccc(SC)c(C)c1`: the Potency result in experiment [1] and in experiment [2] was “inactive” in each case. Besides, the result in experiment [3] was inactive.

On to `CCC(C)(C)c1ccc(O)cc1`, for which the Potency entry in experiment [1] and in experiment [2] was “inactive” throughout. Further, in experiment [3], the result was inactive.

In the case of `Clc1ccccc1N1CCNCC1`, the Potency result in experiment [1] and in experiment [2] was “inactive” each time. In experiment [3], the result was inactive.

`O=C1c2ccccc2C(=O)c2ccccc21`: the Potency result in experiment [1] and in experiment [2] was “inactive” each time. Moreover, the result in experiment [3] was inactive.

In the case of `CCc1cc2c(s1)-n1c(C)nnc1CN=C2c1ccccc1Cl`, the Potency result in experiment [1] and in experiment [2] was “inactive” throughout. In addition, in experiment [3], the outcome was inactive.

As to `NC(=O)c1cc([N+](=O)[O-])cc([N+](=O)[O-])c1`, the Potency entry in experiment [1] and in experiment [2] was “inactive” in each case. Further, the outcome in experiment [3] was inactive.

Turning to `O=c1[nH]c2ccccc2n1C1CCNCC1`, the Potency result in experiment [1] and in experiment [2] was “inactive” each time. Also, the outcome in experiment [3] was inactive.

As for `CN1CC[C@]23c4c5ccc(O)c4O[C@H]2[C@@H](O)CC[C@H]3[C@H]1C5`, the Potency entry in experiment [1] and in experiment [2] was “inactive” throughout. Further, the result in experiment [3] was inactive.

For the compound `COc1c2c(cc3c1OCO3)CCN(C)C2`, the Potency result in experiment [1] and in experiment [2] was “inactive” in each case. In experiment [3], the outcome was inactive.

With `CC(C)NC(C)C`, the Potency result in experiment [1] and in experiment [2] was “inactive” each time. The result in experiment [3] was inactive.

Take `Nc1ccc([As](=O)(O)O)cc1`: the Potency result in experiment [1] and in experiment [2] was “inactive” each time. The result in experiment [3] was inactive.

On to `CCN[C@H](C)Cc1cccc(C(F)(F)F)c1`, for which the Potency entry in experiment [1] and in experiment [2] was “inactive” each time. In experiment [3], the result was inactive.

`CC(C)c1c(CN(C)C(C)Cc2ccccc2)n(C)n(-c2ccccc2)c1=O` (configuration not stated): the Potency entry in experiment [1] and in experiment [2] was “inactive” each time. The outcome in experiment [3] was inactive.

Turning to `CCCCCCC(=O)CCCCCC/C=C/C[C@@H](O)[C@H](O)[C@@](N)(CO)C(=O)O`, the Potency entry in experiment [1] and in experiment [2] was “inactive” each time. Further, in experiment [3], the outcome was inactive.

As for `C[C@]12CC[C@H]3[C@@H](CC[C@@]45O[C@H]4C(O)=C(C#N)C[C@]35C)[C@H]1CC[C@H]2O`, the Potency in experiment [1] was 11.8 µM (active). In addition, in experiment [2], the Potency result was “inactive”. Moreover, the result in experiment [3] was inactive.

As for `COP(=S)(OC)Oc1ccc(S(=O)(=O)N(C)C)cc1`, the Potency result in experiment [1] and in experiment [2] was “inactive” throughout. In experiment [3], the outcome was inactive.

`NNc1ccccc1`: the Potency result in experiment [1] and in experiment [2] was “inactive” throughout. In addition, the result in experiment [3] was inactive.

For the compound `CC(C)(C)NCC(O)c1cc(Cl)c(N)c(C(F)(F)F)c1` (configuration not stated), the Potency entry in experiment [1] and in experiment [2] was “inactive” throughout. Further, the outcome in experiment [3] was inactive.

On to `CCC(CC)(CNC(=O)CCCO)c1cccc(OC)c1`, for which the Potency entry in experiment [1] and in experiment [2] was “inactive” throughout. In addition, the outcome in experiment [3] was inactive.

With `CC(C(=O)c1ccccc1)N(C)C` (configuration not stated), the Potency result in experiment [1] and in experiment [2] was “inactive” each time. The outcome in experiment [3] was inactive.

Turning to `C=CCC1([C@H](C)CCC)C(=O)NC(=O)NC1=O`, the Potency entry in experiment [1] and in experiment [2] was “inactive” throughout. The outcome in experiment [3] was inactive.

Take `CC(C)=CC1C(C(=O)OCN2C(=O)C3=C(CCCC3)C2=O)C1(C)C` (configuration not stated): the Potency result in experiment [1] and in experiment [2] was “inactive” in each case. Besides, in experiment [3], the result was inactive.

Regarding `Nc1nc(N)nc(NC2CC2)n1`, the Potency result in experiment [1] and in experiment [2] was “inactive” in each case. Moreover, the outcome in experiment [3] was inactive.

`CCN(CCO)CCn1c(Cc2ccccc2)nc2c1c(=O)n(C)c(=O)n2C`: the Potency result in experiment [1] and in experiment [2] was “inactive” in each case. In addition, the outcome in experiment [3] was inactive.

For `ClCCN1CCCC1`, the Potency result in experiment [1] and in experiment [2] was “inactive” each time. In experiment [3], the outcome was inactive.

Turning to `Nc1ccccc1C(=O)O`, the Potency entry in experiment [1] and in experiment [2] was “inactive” in each case. In experiment [3], the outcome was inactive.

For `Nc1ccccc1`, the Potency entry in experiment [1] and in experiment [2] was “inactive” in each case. Further, in experiment [3], the result was inactive.

Take `C[C@@H]1CC2=CC(=O)CC[C@@H]2[C@H]2CC[C@@]3(C)[C@@H](CC[C@]3(C)O)[C@@H]21`: the Potency result in experiment [1] and in experiment [2] was “inactive” each time. For the same compound, the result in experiment [3] was inactive.

With `CC(=O)OCC1=C(C(=O)O)N2C(=O)[C@@H](N)[C@H]2SC1`, the Potency result in experiment [1] and in experiment [2] was “inactive” each time. Besides, the outcome in experiment [3] was inactive.

As to `O=C1CN=C(c2ccccc2)c2cc([N+](=O)[O-])ccc2N1`, the Potency entry in experiment [1] and in experiment [2] was “inactive” in each case. For the same compound, the outcome in experiment [3] was inactive.

In the case of `C[C@]12CCC(=O)C=C1CC[C@@H]1[C@H]3CC[C@](C)(O)[C@@]3(C)CC[C@@H]12`, the Potency entry in experiment [1] and in experiment [2] was “inactive” each time. Moreover, the result in experiment [3] was inactive.

Consider `CC(C)C[C@H](CN)CC(=O)O`, for which the Potency entry in experiment [4] is “inactive”.

`C[C@]12CC[C@@H]3c4ccc(OC(=O)N(CCCl)CCCl)cc4CC[C@H]3[C@@H]1CC[C@@H]2OP(=O)(O)O`: in experiment [4], the Potency entry was “inactive”.

As to `CCCCC/C=C\C/C=C\C/C=C\C/C=C\CCCC(=O)NCC(=O)O`, in experiment [5], the call was inactive.
